In the supplement of paper PMC4840960:

What was measured:
[1] = test system: E18 rat cortical neuron-glia co-culture; experiment: fiber score / MBP score (myelination specific beyond OL differentiation) (ratio); higher = more myelination-specific MBP alignment; settings: treatment time: 8 days (DIV5-DIV13)
Outline: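 Library compounds were applied at 1 or 5 µM in myelination medium, DIV5 to DIV13, to primary E18 rat cortical co-cultures grown at 20,000 cells/well in 96-well plates. After 4 % paraformaldehyde fixation and MBP/Olig2/DAPI immunostaining, four 10X fields per well in duplicate wells were scored. Each value is continuous MBP fiber length per Olig2+ nucleus divided by thresholded MBP area × intensity per Olig2+ nucleus.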

[2] = test system: E18 rat cortical neuron-glia co-culture; experiment: myelination (MBP fiber length per Olig2+ nucleus), % of 1 µM DAPT response (DMSO = 0) (% of DAPT); higher = more myelination, active = 50 or more; settings: treatment time: 8 days (DIV5-DIV13)
Outline: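 Library compounds at 1 or 5 µM in myelination medium were applied from DIV5 to DIV13 to papain-dissociated E18 rat cortical co-cultures seeded at 20,000 cells/well on poly-d-lysine/laminin 96-well plates. Fixed cells (4 % paraformaldehyde) were immunostained for MBP and Olig2 with DAPI, and four 10X fields were analysed in each duplicate well. Continuous straight MBP fiber length per Olig2+ nucleus was set to 0 for 0.1 % DMSO and to 100 for a 1 µM positive control.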

SMILES	fiber score / MBP score ([1]; 1 µM)	fiber score / MBP score ([1]; 5 µM)	myelination ([2]; 1 µM)	myelination ([2]; 5 µM)
Cc1[nH]cnc1CN1CCc2c(c3ccccc3n2C)C1=O [Alosetron]	0.768	0.974	-18.2 (inactive)	-2.39 (inactive)
Cc1ccc(Cl)c(Nc2ccccc2C(=O)O)c1Cl [Meclofenamic acid]	0.788	0.864	-26 (inactive)	-2.96 (inactive)
C#C[C@]1(O)CC[C@H]2[C@@H]3CCc4cc(OC)ccc4[C@H]3CC[C@@]21C [Mestranol]	0.724	0.298	-6.5 (inactive)	-18 (inactive)
C[C@H](N[C@@H](CCc1ccccc1)C(=O)O)C(=O)N1CCC[C@H]1C(=O)O [Enalaprilat]	0.936	0.731	-2.57 (inactive)	-9.9 (inactive)
O=C(O)c1cc(=O)c2c(OCC(O)COc3cccc4oc(C(=O)O)cc(=O)c34)cccc2o1 [Cromolyn Sodium]	0.501	0.409	-7.17 (inactive)	-12.9 (inactive)
COc1ccc(C2CNC(=O)C2)cc1OC1CCCC1 (stereo unspecified) [Rolipram]	0.626	0.618	-51.4 (inactive)	-53.6 (inactive)
CN1CCN(c2nc3cc(C(F)(F)F)ccc3n3cccc23)CC1	0.707	0.682	-2.34 (inactive)	-20.7 (inactive)
COc1cc2nc(N(C)CCCNC(=O)C3CCCO3)nc(N)c2cc1OC (stereo unspecified) [Alfuzosin]	0.472	0.636	-57.9 (inactive)	-36.4 (inactive)
CC[N+](C)(C)c1cccc(O)c1 [Edrophonium]	0.813	0.982	-6.47 (inactive)	0.577 (inactive)
